Assay outcomes from PubChem BioAssay.
This is a sample that favours compounds with a hit; in the whole collection about 2.8% have one here.
MsrA inhibitor: inhibitors of bovine MsrA | purified bovine MsrA, absorbance read-out | inhibition, % at 15.5 µM | 360,000 compounds, 0.75% hits; in the data active = inhibition above about 4.5%
SMARCA2 act: activators of SMARCA2 function; MG213 cells, MMTV-luciferase reporter, dexamethasone, overnight; activation, % at 9.1 µM; 370,000 compounds, 1% hits; AID 652017; in the data active = activation above about 7.8%
MsrA act: bovine methionine sulfoxide reductase A activation; purified bovine MsrA, absorbance read-out; activation, % at 10.6 µM; 360,000 compounds, 0.3% hits; AID 602163; in the data active = activation above about 7.5%
KLK7 zymogen act: activators of human kallikrein-7 zymogen. P49862. purified proKLK7, EDANS-DABCYL substrate fluorescence; 100% is mature enzyme control, 0% vehicle. activation, % at 7 µM. 370,000 compounds, 0.9% hits. AID 652039;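 active = activation above the mean of all tested compounds plus 3 SD, computed per campaign excluding outliers beyond control limits, cut at about 13% in these data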
Target sequence (P49862 whole entry, looked up): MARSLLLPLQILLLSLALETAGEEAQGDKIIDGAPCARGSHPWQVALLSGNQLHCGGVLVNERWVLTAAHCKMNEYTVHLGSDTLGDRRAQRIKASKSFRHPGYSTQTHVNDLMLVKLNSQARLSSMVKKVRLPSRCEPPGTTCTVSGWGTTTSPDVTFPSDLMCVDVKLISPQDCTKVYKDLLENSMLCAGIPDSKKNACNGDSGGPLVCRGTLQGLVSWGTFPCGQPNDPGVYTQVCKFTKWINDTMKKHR
proKLK7 act conf: confirmation of human kallikrein-7 zymogen activators | AID 686949 | 3,200 compounds, 68% hits | activation, % at 7 µM | shares compounds with KLK7 zymogen act | purified proKLK7, EDANS-DABCYL substrate fluorescence; scaled: vehicle 0, mature enzyme 100;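 active = activation, as change over the incubation, above the mean of all tested compounds plus 3 SD, cut at about 13% in these data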
EDANS interfere: fluorescence interference counter-screen for KLK7 activators; activation, % at 7 µM; AID 686952; EDANS-DABCYL substrate fluorescence interference, no enzyme, 4 h; solvent 0%, active enzyme control 100%; shares compounds with KLK7 zymogen act; 3,200 compounds, 80% hits;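 active = activation above the all-compound mean plus 3 SD, ignoring values outside control-based bounds, cut at about 4.8% in these data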;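 also: value is the 4 h activation minus the activation read at time zero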
EDANS interf: EDANS fluorescence interference in dose response, no enzyme. shares compounds with KLK7 zymogen act. EDANS-DABCYL peptide fluorescence interference. EC50, µM. 250 compounds, 20% hits. AID 720493;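 active = compounds that raise the fluorescence signal in this interference counterscreen, with EC50 at or below 10 µM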;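 also: intact quenched peptide substrate alone read at 355 nm excitation and 520 nm emission; signal is fluorescence gain from T0 to T4 after four hours at room temperature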
A number is an active result; n = inactive; x = no result given.

SMILES | MsrA inhibitor | SMARCA2 act | MsrA act | KLK7 zymogen act | proKLK7 act conf | EDANS interfere | others
O=C(CNC(=O)c1ccncc1)N/N=C/c1ccc(Br)cc1 | n | n | n | n | x | x
N#CC1=C(N)C(C#N)(C#N)[C@H](c2ccncc2)[C@H]2CN(C(=O)OCc3ccccc3)CC=C12 | n | n | n | 31 | 27 | 21
N#Cc1c(N)n(-c2ccc(N)cc2)c2nc3ccccc3nc12 | n | n | n | n | x | x
CN(CCc1ccccc1)C(c1cc2ccccc2o1)c1nnnn1C(C)(C)C (stereo not given) | n | n | n | n | x | x
CCCCc1cc(=O)oc2cc(C)cc(OC(C)C(=O)O)c12 (stereo not given) | n | n | n | 20 | 31 | 33
CC(C)=CCn1c2ccc(NC(=S)NC3CC3)cc2c(=O)n1C | n | n | n | 18 | 14 | 14
CCNC(=S)Nc1ccc2c(c1)c(=O)n(C)n2Cc1cccc(C(F)(F)F)c1 | n | n | n | 20 | n | n
CCN(CC)c1ccc(C=Nn2c(-c3ccc(F)cc3)n[nH]c2=S)c(O)c1 | x | n | x | n | x | x
CCC1(CC)Cc2ccccc2-c2nc(NCCCO)[nH]c(=O)c21 | n | n | n | n | x | x
Cc1oc2c(C)c(O)ccc2c(=O)c1N1C(=O)c2ccccc2C1=O | n | n | n | 69 | 99 | 103
S=c1[nH]c2ccc(Cl)cc2s1 | n | n | n | n | x | x
Cc1cc(C)cc(N(CC(=O)NC2CCC(C)CC2)S(=O)(=O)c2ccc([N+](=O)[O-])cc2)c1 (stereo not given) | x | n | x | n | x | x
CCC1(O)C(=O)OCc2c1cc1n(c2=O)Cc2cc3c(N)cccc3nc2-1 (stereo not given) | n | n | n | 23.5 | 64.3 | 66.7
COc1ccc(S[C@]2(C(=O)N3CCN(C(C)=O)CC3)CC(=O)N(C(=O)c3ccccc3)[C@@H]2c2ccc(OC)cc2)cc1 | x | n | x | n | x | x
Cn1c(=O)c2cc(NC(=S)NC3CC3)ccc2n1Cc1ccccc1 | n | n | n | 16 | n | 14
CSc1nc(Cl)cc(Nc2ccccc2N)n1 | n | n | n | n | x | x
CC1(C)Cc2ccccc2-c2nc(NCCCO)n(-c3ccccc3)c(=O)c21 | n | n | n | 15.1 | n | n
COc1ccccc1-c1c(C)oc2c(CN3CCN(CCO)CC3)c(O)ccc2c1=O | n | n | n | 72 | 68 | 75
c1coc(C2Nc3ccccc3-c3nc4ccccc4n32)c1 (stereo not given) | n | n | n | 15.9 | 39.2 | 40.0
Cc1ccc(NC(=O)Cn2c(/C=C/c3ccccc3)nc3ccccc32)cc1C | n | n | n | 29 | 49 | 43
Cc1cc2cc3c(=O)[nH]c(=O)nc-3n(CC(O)C(O)C(O)CO)c2cc1C (stereo not given) | n | n | n | 48 | 61 | 71
COC(=O)c1cc2c(c3c4cc(OC)ccc4n(S(=O)(=O)c4ccccc4)c13)C(=O)N(C)C2 | n | n | x | n | x | x
CC(C)(C)OC(=O)N1CC=C2C(C#N)=C(N)C(C#N)(C#N)[C@H](c3cccnc3)[C@H]2C1 | n | n | n | 19 | 37 | 34
CCOP(=O)(OCC)c1nc(-c2ccc(OC)cc2)oc1N1CCOCC1 | n | n | n | n | x | x
CCOC(=O)C1CCN(C(=O)c2cc3c(s2)-c2ccccc2OC3)CC1 | n | n | n | 14.4 | n | n
SMILES | MsrA inhibitor | SMARCA2 act | MsrA act | KLK7 zymogen act | proKLK7 act conf | EDANS interfere | others
COc1ccccc1N(C)S(=O)(=O)c1ccc(C(=O)Nc2ccc(C(N)=O)cc2)cc1 | n | n | n | 24 | 22 | n | EDANS interf=n
CS(=O)(=O)c1ccccc1C(=O)Nc1ccc(-c2nc3ccccc3[nH]2)cc1 | n | n | n | n | x | x
C=CS(=O)(=O)N(Cc1ccccc1Br)[C@H](CO)CC(C)C | n | n | n | n | x | x
CC(=O)Oc1ccc2c(=O)c(N3C(=O)c4ccccc4C3=O)c(C)oc2c1 | n | n | n | 151 | 166 | 164
COc1ccc(C(NC(=O)C2CCN(CCCOc3ccccc3)CC2)c2cccs2)cc1 (stereo not given) | n | n | n | n | x | x
O=C(Nc1cccnc1)c1coc(=O)c2ccccc12 | n | n | n | 460 | 355 | 343
CCOC(=O)/C(=C\Nc1cccc(OCc2ccccc2)c1)NC(=O)c1ccccc1 | n | n | x | n | x | x
Cc1ccccc1CN1CCCCC(NC(=O)Nc2cccc(F)c2)C1=O (stereo not given) | x | n | x | n | x | x
Nc1ccc(-c2nc3cc(N)ccc3s2)cc1 | n | n | n | 52 | 16 | 67
